Screening results from PubChem BioAssay.
The list is not random: actives were taken first. Their share in the collection is about 9%.
HTT ATP protect: qHTS Multiplex Assay to Identify Dual Action Probes in a Cell Model of Huntington: Cytoprotection (ATP) | AID 1471, 2008 | Potency, µM (top dose mostly 56.4 µM), hits mostly activators | 230,000 compounds, 0.14% hits | PC12 HTT-Q103 induced, cytoprotection, ATP luminescence, 40 h; note: nearly all actives have a fitted effect of over 45% in size
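Rat PC12, Q103 Htt exon1-GFP fusion, ecdysone promoter; tebufenozide inducer 100 nM final; compound titration; qHTS, 1500 cells/well; ATPlite luminescent read.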
HPGD inh: qHTS Assay for Inhibitors of HPGD (15-Hydroxyprostaglandin Dehydrogenase); purified HPGD, NADH fluorescence kinetic, PGE2 substrate; Potency, µM, usual class: inhibitors; 150,000 compounds, 4.3% hits; active = well fitted inhibition curve with a large enough effect, not every such curve was filed as active; inconclusive = small, poorly fitted or top-dose-only effect, or another doubt; inactive = no such curve, though single readings can be large or run the other way
Target sequence (P15428 whole entry, looked up): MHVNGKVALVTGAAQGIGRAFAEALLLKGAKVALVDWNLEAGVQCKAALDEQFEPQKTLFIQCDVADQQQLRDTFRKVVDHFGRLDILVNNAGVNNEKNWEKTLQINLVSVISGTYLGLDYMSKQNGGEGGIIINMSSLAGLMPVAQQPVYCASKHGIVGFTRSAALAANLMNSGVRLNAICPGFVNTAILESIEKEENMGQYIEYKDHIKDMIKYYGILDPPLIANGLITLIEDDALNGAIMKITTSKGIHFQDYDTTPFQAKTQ
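NADH formation kinetics: reaction with 30 uM PGE2 and 1 mM NAD+ (final), 20 nM enzyme, Tris-HCl pH 8 with Tween 20, after 15 min compound preincubation at room temperature. Fluorescence change, last versus first of five reads.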
Luc counter: Counterscreen for Luciferase (Kinase-Glo TM) Inhibition | Luciferin 4-monooxygenase (Photuris pensylvanica), Q27757 | Kinase-Glo luciferase, ATP luminescence, 8 min | Potency, µM (titrated, usually from 38.3 µM), hits mostly inhibitors | 200,000 compounds, 0.28% hits; note: nearly all actives have a fitted effect of over 60% in size
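Luminescence was the read-out, taken after 8-minute incubation at ambient temperature. Luciferase turned over luciferin with 10 uM ATP in imidazole pH 7.2 buffer containing KCl, MgCl2, Tween 20 and BSA.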
HTT aggregate: qHTS Multiplex Assay to Identify Dual Action Probes in a Cell Model of Huntington: Aggregate Formation (GFP); PC12 HttQ103-GFP aggregates, Acumen cytometry, 40 h; Potency, µM (series often up to 46.1 µM), hits mostly inhibitors; 220,000 compounds, 1.1% hits; note: nearly all actives have a fitted effect of over 60% in size
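Aggregates are detected as GFP objects 1–25 µm with signal 6 STDEV over background in lysates of induced PC12 cells. These carry Huntingtin exon 1 with 103 glutamines fused to GFP under an ecdysone promoter; compounds titrated.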
Lamin A splicing: qHTS Assay for Modulators of Lamin A Splicing; AID 1487, 2009; HeLa LMNA splicing GFP/RFP minigene ratio, 48 h; Potency, µM (top dose mostly 46.1 µM), usual class: inhibitors; 200,000 compounds, 0.01% hits; active = well fitted inhibition curve with a large enough effect in the signal ratio, with a control signal flat, not every such curve was filed as active; inconclusive = small, poorly fitted or top-dose-only effect, or effect the other way, or a change in a side signal; the % refers to the signal ratio
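S3 HeLa cells stably expressing lamin A-EGFP splicing minigene plus DsRed2, 600 cells/well, 48 h compound exposure at 37C. Laser-scanning cytometry; analysed as GFP (500-530 nm)/RFP (575-640 nm) total intensity ratio; 0.5% DMSO vehicle.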
ALDH1A1 inh: qHTS Assay for Inhibitors of Aldehyde Dehydrogenase 1 (ALDH1A1); Potency, µM (doses to about 75.3 µM), hits mostly inhibitors; 220,000 compounds, 7.3% hits; Aldehyde dehydrogenase 1A1 (Homo sapiens), P00352; Purified ALDH1A1, NADH fluorescence, propionaldehyde substrate; AID 1030, 2008; active = well fitted inhibition curve with a large enough effect, not every such curve was filed as active; inconclusive = small, poorly fitted or top-dose-only effect, or another doubt; inactive = no such curve, though single readings can be large or run the other way
Target sequence (P00352 whole entry, looked up): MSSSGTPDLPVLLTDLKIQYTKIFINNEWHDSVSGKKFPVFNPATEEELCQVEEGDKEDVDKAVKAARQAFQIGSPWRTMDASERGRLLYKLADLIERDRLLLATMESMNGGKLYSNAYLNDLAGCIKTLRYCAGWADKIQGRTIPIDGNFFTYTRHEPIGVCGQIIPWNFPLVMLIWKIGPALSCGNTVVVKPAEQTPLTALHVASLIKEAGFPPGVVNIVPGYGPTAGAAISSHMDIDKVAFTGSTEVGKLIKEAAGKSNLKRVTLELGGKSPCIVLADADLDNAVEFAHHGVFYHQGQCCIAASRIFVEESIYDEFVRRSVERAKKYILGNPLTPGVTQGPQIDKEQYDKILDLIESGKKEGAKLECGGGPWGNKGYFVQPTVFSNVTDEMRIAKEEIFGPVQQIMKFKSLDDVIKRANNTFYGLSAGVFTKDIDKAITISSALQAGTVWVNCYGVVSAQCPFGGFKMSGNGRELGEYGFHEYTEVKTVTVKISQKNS
Numbers stand for hits; [ ] = another dose, or the depositor's remark. Unless noted, calls come from the whole dose curve; as a rule, active = well fitted curve in the direction sought with a large enough effect; inconclusive = small, poorly fitted or top-dose-only effect, or another doubt; inactive = no such curve, though single readings can be large; an effect the other way counts as inactive or inconclusive.

What do the screens show for `COc1ccc(/C=C/c2ccncc2)cc1OC`?
HTT ATP protect: inactive[10 µM]; HPGD inh: inconclusive; Luc counter: inactive; HTT aggregate: inactive; Lamin A splicing: inactive; ALDH1A1 inh: inconclusive

What do the screens show for `CC1(C)CC(=O)C(Sc2ccccc2[N+](=O)[O-])=C(O)C1`?
HPGD inh: inconclusive; Luc counter: inactive; HTT aggregate: inactive; Lamin A splicing: inconclusive; ALDH1A1 inh: 7.1µM

What do the screens show for `Cc1ccc(Cl)cc1N1CCN(C(=O)Cn2cnc3nc4c(cc3c2=O)CCCC4)CC1`?
Lamin A splicing: inactive

What do the screens show for `CCOC(=O)CSc1ccc(S(=O)(=O)N2CCCCC2)cc1[N+](=O)[O-]`?
HPGD inh: inactive; Luc counter: inactive; HTT aggregate: inactive; Lamin A splicing: inactive; ALDH1A1 inh: inactive

Results for Cc1cc(C(=O)COC(=O)CC2Sc3ccccc3NC2=O)c(C)n1-c1ccc(Br)cc1 (centres undefined) ?
HTT ATP protect: inactive[10 µM]; HPGD inh: inactive; Luc counter: inactive; HTT aggregate: inactive; Lamin A splicing: inactive; ALDH1A1 inh: 12µM

How did Cc1cc2c(c(=O)n1C1CC1)C(c1cccc(Cl)c1)C(C#N)=C(N)O2 (centres undefined) do in these assays?
HTT ATP protect: inactive; HPGD inh: inactive; Luc counter: inactive; HTT aggregate: inactive; Lamin A splicing: inactive; ALDH1A1 inh: inactive

How did CCCN(Cc1ccccc1)C(=S)Nc1ccc(OCC)cc1 do in these assays?
HTT ATP protect: inactive[10 µM]; Luc counter: inactive; HTT aggregate: inactive; Lamin A splicing: inconclusive; ALDH1A1 inh: inactive

What do the screens show for `Cc1ccc(CNc2ccc(O)cc2)cc1`?
HTT ATP protect: inactive[10 µM]; HPGD inh: inconclusive; Luc counter: inactive; HTT aggregate: inactive; Lamin A splicing: inconclusive; ALDH1A1 inh: 10µM

How did Cc1onc(-c2ccccc2)c1C(=O)NC(=S)Nc1sc2c(c1C#N)CCC(C)C2 (centres undefined) do in these assays?
HTT ATP protect: inactive[10 µM]; HPGD inh: inactive; Luc counter: inactive; HTT aggregate: inactive; Lamin A splicing: inactive; ALDH1A1 inh: 2.24µM

How did CNCc1ccccc1Sc1cc(O)ccc1O do in these assays?
HTT ATP protect: inactive[10 µM]; HPGD inh: 8.91µM; Luc counter: inactive; HTT aggregate: inactive; Lamin A splicing: inactive; ALDH1A1 inh: 0.794µM

What do the screens show for `CC(C)=CC(=O)OCC(=O)Nc1ccc(Cl)cn1`?
HTT ATP protect: inactive; HPGD inh: inactive; Luc counter: inactive; HTT aggregate: inactive; Lamin A splicing: inactive; ALDH1A1 inh: inconclusive

Results for CCOC(=O)C1=C(CC)Nc2ccccc2N/C1=N\S(=O)(=O)c1cc(Br)ccc1Br ?
HTT ATP protect: inactive; Luc counter: inactive; HTT aggregate: 18µM; ALDH1A1 inh: inactive

What do the screens show for `COc1ccccc1CNC(=O)C1CCCN1S(=O)(=O)c1cccc2cccnc12` (centres undefined)?
HTT ATP protect: inactive; HPGD inh: 22.4µM; Luc counter: inactive; HTT aggregate: inactive; Lamin A splicing: inactive; ALDH1A1 inh: inconclusive

How did CCCCCn1c(CN2CCN(Cc3ccccc3)CC2)nc2c1c(=O)n(C)c(=O)n2C do in these assays?
HTT ATP protect: inactive[10 µM]; HPGD inh: inactive; Luc counter: inactive; HTT aggregate: inactive; Lamin A splicing: inactive; ALDH1A1 inh: inconclusive

How did Cc1cc2oc(=O)cc(CN3CCN(Cc4ccc5c(c4)OCO5)CC3)c2cc1C do in these assays?
HTT ATP protect: inactive[10 µM]; HPGD inh: inactive; Luc counter: inactive; HTT aggregate: inactive; Lamin A splicing: inactive; ALDH1A1 inh: inactive

How did COC(=O)c1cc(OC)c(OC)cc1NC(=O)Cc1cccs1 do in these assays?
HTT ATP protect: inactive[10 µM]; Luc counter: inactive; HTT aggregate: inactive[9.22 µM]; ALDH1A1 inh: 3.2µM

Results for Clc1ccc(C[n+]2csc3ccccc32)cc1 ?
HPGD inh: 16µM; Luc counter: inactive; HTT aggregate: inactive; Lamin A splicing: inactive; ALDH1A1 inh: 2.8µM

How did CC1=C(C(=O)OC(C)C)C(c2cccc([N+](=O)[O-])c2)n2c(cc(=O)[nH]c2=S)N1 (centres undefined) do in these assays?
HPGD inh: 28µM; Luc counter: inactive; HTT aggregate: inactive; Lamin A splicing: inconclusive; ALDH1A1 inh: inactive

What do the screens show for `Cc1ccc(C(=O)CSc2nc3ccccc3c(=O)[nH]2)cc1C`?
HTT ATP protect: inactive[10 µM]; Luc counter: inactive; HTT aggregate: inactive[9.22 µM]; ALDH1A1 inh: inactive

What do the screens show for `Cc1ccnc(N2C(=O)c3ccccc3C2Nc2cccc(C)c2C)c1` (centres undefined)?
HTT ATP protect: inactive; HPGD inh: inactive; Luc counter: inactive; HTT aggregate: inactive; Lamin A splicing: inactive; ALDH1A1 inh: inactive

Results for CCn1c2ccccc2c2cc(N)ccc21 ?
HTT ATP protect: inactive[0.074 µM]; HPGD inh: inconclusive; Luc counter: inactive; HTT aggregate: inconclusive; Lamin A splicing: inactive; ALDH1A1 inh: inconclusive

What do the screens show for `CC(C)CC(=O)NC(=S)Nc1ccc(N2CCN(C(=O)c3cccs3)CC2)cc1`?
HTT ATP protect: inactive[10 µM]; HTT aggregate: inactive[9.22 µM]

How did O=C(CCCOc1ccc(Cl)cc1Cl)NCCCO do in these assays?
HTT ATP protect: inactive; HPGD inh: inactive; Luc counter: inactive; HTT aggregate: inactive; Lamin A splicing: inactive; ALDH1A1 inh: inactive

How did CC(C)(CNc1ccc([N+](=O)[O-])cc1C#N)N1CCOCC1 do in these assays?
HTT ATP protect: inactive[10 µM]; Luc counter: inactive; HTT aggregate: inactive; Lamin A splicing: inconclusive; ALDH1A1 inh: 2.2µM

What do the screens show for `N#CC1=C(N)N(c2ccccc2C#N)C2=C(C(=O)CCC2)C1c1ccsc1` (centres undefined)?
HTT ATP protect: inactive; HPGD inh: inactive; Luc counter: inactive; HTT aggregate: inactive; Lamin A splicing: inactive; ALDH1A1 inh: 25.1µM

What do the screens show for `CCOC(=O)c1c(N)sc2c1C1CCN2CC1`?
HTT ATP protect: inactive[0.074 µM]; HTT aggregate: inactive; Lamin A splicing: inactive; ALDH1A1 inh: inactive

Results for CC1CCc2c(sc3nc(CN4CCOCC4)nc(NS(=O)(=O)c4cccc([N+](=O)[O-])c4)c23)C1 (centres undefined) ?
HTT ATP protect: inactive; HPGD inh: inactive; Luc counter: inactive; HTT aggregate: inconclusive; Lamin A splicing: inactive; ALDH1A1 inh: 4.5µM
